In PubChem BioAssay (NCI) one finds growth inhibition data, which are given here for 21 compounds.

The structures appear in SMILES notation. Compounds without any hit were thinned out: in the full panel of roughly 79,000, 15% have a hit. Values without a mark were called inactive. Activity calls are given as the source filed them. No stated cut-off is given here; in the data, active means growth inhibition above about 70%; inactive means the rest.

Experiment [1] can be described thus: NCI Yeast Anticancer Drug Screen. Data for the rad50 strain (AID 155).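 Further: 0% = growth of vehicle-only cultures of the same strain.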 Particulars: S. cerevisiae rad50 strain growth inhibition; at 50.0 µM; hits give high values. The procedure, abridged:
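Relative growth inhibition (compound vs vehicle) was measured in yeast with a defined repair-gene alteration.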

Experiment [2] can be described thus: NCI Yeast Anticancer Drug Screen. Data for the mec2-1 strain (AID 157). Particulars: S. cerevisiae mec2-1 strain, at 50.0 µM, hits give high values. The procedure, abridged: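 Vehicle-treated cultures served as reference for growth inhibition of compound-exposed mec2-1 yeast.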
A short description of experiment [3]: NCI Yeast Anticancer Drug Screen. Data for the sgs1 mgt1 strain (AID 161).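 Further: 0% = growth of cultures given vehicle only.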 Particulars: S. cerevisiae sgs1 mgt1 strain, at 50.0 µM, hits give high values. The procedure, abridged:
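Genetically altered yeast, compound exposure, growth inhibition relative to vehicle.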

Experiment [4] can be described thus: NCI Yeast Anticancer Drug Screen. Data for the cln2 rad14 strain (AID 165).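 Further: 0% = growth equal to vehicle treated cultures.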 To be noted: S. cerevisiae cln2 rad14 strain, at 50.0 µM, hits give high values. The procedure, abridged: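 Each compound was tested on cln2 rad14 yeast. Inhibition of growth was calculated against vehicle-exposed controls.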
The nature of experiment [5]: NCI Yeast Anticancer Drug Screen. Data for the bub3 strain (AID 167). To be noted: S. cerevisiae bub3 mutant strain, at 50.0 µM, hits give high values. The procedure, abridged: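 Screening used yeast with an engineered genetic alteration affecting cell cycle control. Compound-exposed cultures were compared with vehicle cultures, and reduced growth was taken as inhibition.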

The nature of experiment [6]: NCI Yeast Anticancer Drug Screen. Data for the mlh1 rad18 strain (AID 175). To be noted: S. cerevisiae mlh1 rad18 strain growth inhibition; at 50.0 µM; hits give high values. The gist of the method:
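Vehicle-treated cultures served as the reference for growth inhibition in a yeast strain carrying DNA damage repair alterations exposed to each compound.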

`OCC[N+]12CCCN1CCC2`: the growth inhibition in experiment [1] was -15.4%; in experiment [2] it was -27%; in experiment [3], -21.4%; in experiment [4], -12.9%; in experiment [5], -15.3%; in experiment [6], -30.4%.
Consider `S=C1SCN(c2ccc(Br)cc2)CN1c1ccc2[nH]c(=S)sc2c1`, for which the growth inhibition in experiment [1] is 10.6%; in experiment [2], 15.3%; in experiment [3], 26.1%; in experiment [4], 0.45%; in experiment [5], 12.1%; in experiment [6] it was 5.65%.
Regarding `C=CCn1c(SCc2ccccc2)nccc1=O`, the growth inhibition is 25.1% in experiment [1]; -10.8% in experiment [2]; 16.9% in experiment [3]; -33% in experiment [4]; 7.15% in experiment [5]; 8.9% in experiment [6].
In the case of `NC(N)=NCCCCC(=O)Nc1ccc(S(N)(=O)=O)cc1`, the growth inhibition was 6.15% in experiment [1]; -0.65% in experiment [2]; -13.2% in experiment [3]; -6.15% in experiment [4]; -3.75% in experiment [5]; -19.2% in experiment [6].
As for `CC(=O)OC1C(=O)C2C(CC=C3CC(O)CC(O)C32C)C2CCC(C(C)C3CC(C)C(C)(C)O3)C12C` (stereo unspecified), the growth inhibition in experiment [1] is -31.3%; in experiment [2] it was -5.15%; in experiment [3], -29.8%; in experiment [4], -10.4%; in experiment [5], -10.8%; in experiment [6], -25.6%.
Regarding `CCOC(=O)N(C)C(=C(F)F)C(F)(F)F`, the growth inhibition was 9.1% in experiment [1]; -0.1% in experiment [2]; 10.8% in experiment [3]; 33.6% in experiment [4]; 12.4% in experiment [5]; -26.1% in experiment [6].
Turning to `COC(=O)C(C#N)=C(C)C`, the growth inhibition in experiment [1] was 2.3%; in experiment [2], -23.6%; in experiment [3], 16.9%; in experiment [4], 19.9%; in experiment [5], 0.05%; in experiment [6], 7.95%.
As to `CC(=O)OCC1OC(Cl)C(NS(=O)(=O)Cc2ccccc2)C(OC(C)=O)C1OC(C)=O` (stereo unspecified), the growth inhibition in experiment [1] is 7.6%; in experiment [2], 15.7%; in experiment [3], 15.7%; in experiment [4], 24.6%; in experiment [5], 5.35%; in experiment [6], 22.4%.
With `CC(N)(CCSCP(=O)(O)O)C(=O)O` (stereo unspecified), the growth inhibition is -22.1% in experiment [1]; -7.4% in experiment [2]; -19.5% in experiment [3]; -26.9% in experiment [4]; -7.45% in experiment [5]; -27.4% in experiment [6].
`CC(=O)OC1CCC2(C)C3C/C(=N\O)C4(C)C(C(C)OC(C)=O)CCC4C3CCC2(C)C1` (stereo unspecified): the growth inhibition in experiment [1] was 95.3% (active); in experiment [2], 96.7% (active); in experiment [3], 96% (active); in experiment [4] it was 91.8% (active); in experiment [5], 93.2% (active); in experiment [6], 95.9% (active).
For the compound `COc1ccc(OC)c(Cc2ccc(NC(C)=O)cc2)c1`, the growth inhibition in experiment [1] was 4.75%; in experiment [2] it was -2.15%; in experiment [3], 3.3%; in experiment [4] it was -38.2%; in experiment [5], -0.75%; in experiment [6] it was -2.65%.
As for `N#Cc1ccc(Sc2ccccc2)cc1C#N`, the growth inhibition in experiment [1] was 12.8%; in experiment [2] it was -8.7%; in experiment [3], 24.4%; in experiment [4] it was 10.2%; in experiment [5], 24.9%; in experiment [6] it was 0.6%.
In the case of `C=CCCCCCC(O)C(O)C/C=C\C/C=C\CC` (stereo unspecified), the growth inhibition in experiment [1] was 18.4%; in experiment [2], 4.6%; in experiment [3], 22.8%; in experiment [4], -1.35%; in experiment [5], 15.5%; in experiment [6], 27.2%.
In the case of `NC1CCCCC1NCCNC1CCCCC1N` (stereo unspecified), the growth inhibition is -3.15% in experiment [1]; 9.35% in experiment [2]; 16.4% in experiment [3]; -12.9% in experiment [4]; 42.4% in experiment [5]; 10.8% in experiment [6].
Regarding `c1ccc(C(C2=Nc3cccc4cccc(c34)N2)c2ccccc2)cc1`, the growth inhibition in experiment [1] is -36.6%; in experiment [2] it was -18.4%; in experiment [3], -50.7%; in experiment [4], 11.1%; in experiment [5], -9.75%; in experiment [6] it was -22.8%.
`Cc1ccc(S(=O)(=O)NN=C2CCS(=O)CC2)cc1` (stereo unspecified): the growth inhibition was -19.6% in experiment [1]; 10.7% in experiment [2]; 7.6% in experiment [3]; -32.4% in experiment [4]; -10.5% in experiment [5]; -28.5% in experiment [6].
As for `Cc1cc(Br)cc(Cl)c1O`, the growth inhibition in experiment [1] is -22.1%; in experiment [2], -7.9%; in experiment [3], 6.55%; in experiment [4] it was -11.2%; in experiment [5] it was -30.2%; in experiment [6], -12.4%.
For the compound `OCCOc1c(Cl)c(C(Cl)(Cl)Cl)nc2ccccc12`, the growth inhibition in experiment [1] is 84.2% (active); in experiment [2], 95.3% (active); in experiment [3], 91% (active); in experiment [4], 46%; in experiment [5], 94% (active); in experiment [6], 94.3% (active).
Consider `CC1CN(c2nc3ccccc3o2)C(C)CN1c1nc2ccccc2o1` (stereo unspecified), for which the growth inhibition in experiment [1] was -7.15%; in experiment [2] it was 5.6%; in experiment [3] it was -9.1%; in experiment [4], 11.8%; in experiment [5], 9.9%; in experiment [6], -12.3%.
Turning to `Cc1ccc(P(=S)(c2ccc(C)c3ccccc23)c2ccc(C)c3ccccc23)c2ccccc12`, the growth inhibition was -8.1% in experiment [1]; -6.3% in experiment [2]; -3.4% in experiment [3]; -8.7% in experiment [4]; 0.1% in experiment [5]; -4.9% in experiment [6].
Consider `CN(C)Cc1cc(C(=O)/C=C/c2c(Cl)cccc2Cl)cc(CN(C)C)c1O`, for which the growth inhibition was -32% in experiment [1]; -17.6% in experiment [2]; -3% in experiment [3]; -31.2% in experiment [4]; -0.75% in experiment [5]; -18.9% in experiment [6].
